TDP1 cell noCPT – qHTS for Inhibitors of human tyrosyl-DNA phosphodiesterase 1 (TDP1): qHTS in cells in absence of CPT. DT40 Tdp1-/- hTDP1 cells, no CPT, ATP luminescence, 48 h. Potency, µM (titrated, usually from 46.2 µM), for inactives: top-dose activity change, negative = growth inhibition, hits mostly inhibitors. actives 15% (n = 420,000). AID 686978, 2013; also: potency is read from the fitted curve at half-maximal effect; nearly all actives have a fitted effect of over 55% in size
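Seeded 400 DT40-hTDP1 cells/well (vehicle DMSO, no 20 nM CPT); pinned compounds; ≥48 hr at 37 °C; CellTiter-Glo luminescence as viability measure.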
TDP1 cell CPT – DT40-hTDP1 cell growth loss with CPT; chicken DT40 Tdp1-/-;hTDP1 cells + 20 nM CPT, ATP luminescence, 48 h; Potency, µM (titrated, usually from 46.2 µM), for inactives: top-dose activity change, negative = growth inhibition, hits mostly inhibitors; actives 12% (n = 420,000); also: potency is read from the fitted curve at half-maximal effect; nearly all actives have a fitted effect of over 55% in size
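Chicken DT40 Tdp1-/- cells complemented with human TDP1, 400 cells/well, exposed to compounds plus 20 nM camptothecin for at least 48 h at 37 C; viability read as ATP content by CellTiter-Glo luminescence.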
HT1080 IDH1KD tx – toxicity to HT-1080 IDH1 knockdown cells (counter line). Potency, µM (series often up to 46.1 µM), for inactives: at the highest dose activity, negative = toxicity, most hits filed as cytotoxic. actives 2% (n = 360,000). HT-1080 IDH1 knockdown viability, ATP luminescence, 48 h. AID 686971;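 also: potency is read from the fitted curve at half-maximal effect; 0% = DMSO wells and -100% = cell-free medium wells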
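In this qHTS, HT-1080 cells depleted of IDH1 are exposed for 48 h at 37 °C to compound titrations. Toxicity is scored from CellTiter-Glo luminescence, with DMSO as full viability and medium alone as none.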
IL1B secr inh – inhibitors of inflammasome signaling (IL-1 beta secretion); THP-1 LPS/ATP IL-1B secretion, AlphaLISA, 16 h; active compounds read low; activity change, % at 57.5 µM; actives 4.7% (n = 360,000); in the data active = activity change below about -50%; inconclusive = mostly about -30% to -49%
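THP-1 cells pretreated 1 hr with compounds (up to 57.5 uM final), then stimulated with LPS (250 ng/mL final) plus ATP (1.25 mM final); secreted IL-1B measured by AlphaLISA after 16 hr, decreased signal indicating inhibition.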
HT1080-NT tox – kills 2HG-producing HT-1080-NT fibrosarcoma cells; actives 1.6% (n = 360,000); Potency, µM (titrated, usually from 46.1 µM), without a hit: at the highest dose activity, negative = less viability, actives largely listed as cytotoxic; HT-1080-NT fibrosarcoma viability, CellTiter-Glo ATP luminescence, 48 h;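 also: NT is the 2HG producing partner of a matched IDH1 knockdown line; potency is read from the fitted curve at half-maximal effect; 0% = DMSO-treated cells and -100% = media-only wells without cells; nearly all actives have a fitted effect of over 55% in size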
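A 48-hour cytotoxicity screen used HT-1080-NT cells plated 2 hours before compound delivery. ATP-based CellTiter-Glo luminescence measured viability, normalized to DMSO and no-cell controls.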
The depositor's hits bear a star. This is a sample that favours compounds with a hit; in the whole collection about 19% have one here. Unless noted, calls follow the shape of the dose curve; as a rule, active = well fitted curve in the direction sought with a large enough effect; inconclusive = small, poorly fitted or top-dose-only effect, or another doubt; inactive = no such curve, though single readings can be large; an effect the other way counts as inactive or inconclusive. Unless noted, % is scaled to controls: 0 for no effect and ±100 for the full control effect.

CCN1CCN(c2ccc(Cl)cc2NC(=O)c2ccco2)CC1 was read as TDP1 cell noCPT inconclusive, TDP1 cell CPT inconclusive, HT1080 IDH1KD tx -9%, IL1B secr inh -62* and HT1080-NT tox -20%.
Screening CN1CCN(S(=O)(=O)c2cccc(C(=O)N(C)CC(=O)Nc3ccc(Cl)c(Cl)c3)c2)CC1 returned TDP1 cell noCPT inconclusive, TDP1 cell CPT inconclusive, HT1080 IDH1KD tx -28%, IL1B secr inh inconclusive and HT1080-NT tox -24%.
For COc1ccc(OC)c(C2=Nn3c(nnc3-c3ccncc3)SC2)c1 the results were TDP1 cell noCPT inconclusive, TDP1 cell CPT inconclusive, HT1080 IDH1KD tx -6%, IL1B secr inh -13 and HT1080-NT tox inconclusive.
O=C(NC(=S)NCC1CCCO1)c1ccccc1Br (configuration not stated) was read as TDP1 cell noCPT 12%, TDP1 cell CPT 9%, HT1080 IDH1KD tx 20%, IL1B secr inh 6 and HT1080-NT tox 13%.
Screening COc1ccccc1N1C(=O)N(CC(=O)C(C)(C)C)c2ccccc2S1(=O)=O returned TDP1 cell noCPT inconclusive, TDP1 cell CPT -22%, HT1080 IDH1KD tx 6%, IL1B secr inh 6 and HT1080-NT tox 16%.
For O=C(COC(=O)c1ccccc1Cc1ccccc1)Nc1ccc(SC(F)F)cc1 the results were TDP1 cell noCPT inconclusive, TDP1 cell CPT inconclusive, HT1080 IDH1KD tx 1%, IL1B secr inh -93* and HT1080-NT tox 6%.
CCOC(=O)Cn1nnc(-c2ccc(S(C)(=O)=O)cc2)n1 was read as TDP1 cell noCPT -1%, TDP1 cell CPT 4%, HT1080 IDH1KD tx 2%, IL1B secr inh -60* and HT1080-NT tox 17%.
CCc1nc2c(OCc3cccc(Cl)c3)cccn2c1N(C)C(=O)CC(C)C was read as TDP1 cell noCPT 21µM*, TDP1 cell CPT inconclusive, HT1080 IDH1KD tx inconclusive, IL1B secr inh 2 and HT1080-NT tox inconclusive.
COc1ccc(Cl)cc1N1C(=O)[C@@H]2C[C@H]1CN2Cc1nc2ccccc2nc1C was read as TDP1 cell noCPT -20% and TDP1 cell CPT 5%.
Cc1ccccc1NC(=O)Cn1c(=O)n(Cc2ccc3c(c2)OCO3)c(=O)c2ccc(C(=O)NC3CCCCC3)cc21 was read as TDP1 cell noCPT 7.3µM* and TDP1 cell CPT 5.8µM*.
O=C(Nc1ccc(Cl)c(Cl)c1)Nc1nnc(-c2ccncc2)s1 was read as TDP1 cell noCPT 3.7µM*, TDP1 cell CPT 3.3µM*, HT1080 IDH1KD tx inconclusive, IL1B secr inh 24 and HT1080-NT tox inconclusive.
For COc1ccc(CNCc2c(F)cccc2F)cc1OC the results were TDP1 cell noCPT -20%, TDP1 cell CPT 15%, HT1080 IDH1KD tx 23%, IL1B secr inh 10 and HT1080-NT tox 21%.
Screening Cc1nc2ccc(C(=O)Nc3cccc([N+](=O)[O-])c3)cc2s1 returned TDP1 cell noCPT 18µM*, TDP1 cell CPT inconclusive, HT1080 IDH1KD tx 9%, IL1B secr inh -6 and HT1080-NT tox 8%.
For COc1cc(CN2CCC(C(=O)NC(c3ccc(F)cc3)c3ncccc3C)CC2)cc(OC)c1 (configuration not stated) the results were TDP1 cell noCPT inconclusive, TDP1 cell CPT 23µM*, HT1080 IDH1KD tx -25%, IL1B secr inh -22 and HT1080-NT tox -18%.
`O=C1C(=O)N(Cc2ccco2)C(c2cccs2)/C1=C(\O)c1cccc([N+](=O)[O-])c1` (configuration not stated) gave TDP1 cell noCPT -1%, TDP1 cell CPT 2%, HT1080 IDH1KD tx 5%, IL1B secr inh 14 and HT1080-NT tox 1%.
For COCCn1c(N)c(C(=O)c2cccc(S(=O)(=O)N3CCCCCC3)c2)c(=O)[nH]c1=O the results were TDP1 cell noCPT -27%, TDP1 cell CPT inconclusive, HT1080 IDH1KD tx 1%, IL1B secr inh 0 and HT1080-NT tox -1%.
`CC1=NN(C(=O)c2ccc(Cn3nc(C)c(Br)c3C)cc2)C(O)(C(F)(F)F)C1` (configuration not stated) gave TDP1 cell noCPT 0.58µM*, TDP1 cell CPT 0.82µM*, HT1080 IDH1KD tx -6%, IL1B secr inh 65 and HT1080-NT tox -3%.
`Cc1cccnc1NC(=O)c1ccc([N+](=O)[O-])o1` gave TDP1 cell noCPT inconclusive, TDP1 cell CPT inconclusive, HT1080 IDH1KD tx 16%, IL1B secr inh inconclusive and HT1080-NT tox -1%.
`COc1cc(OC)cc(-c2nnc(SCc3c(F)cccc3Cl)o2)c1` gave TDP1 cell noCPT 23µM*, TDP1 cell CPT inconclusive, HT1080 IDH1KD tx -3%, IL1B secr inh -60* and HT1080-NT tox -12%.
Screening COc1ccc(-c2cc(C(F)(F)F)nc(SCC(=O)Nc3ccc(C(C)=O)cc3)n2)cc1 returned TDP1 cell noCPT inconclusive and TDP1 cell CPT 21µM*.
For Nc1nc2ccc([N+](=O)[O-])cc2[nH]1 the results were TDP1 cell noCPT -25%, TDP1 cell CPT -11%, HT1080 IDH1KD tx 4%, IL1B secr inh -21 and HT1080-NT tox 8%.
Screening Cc1cccc(C)c1N1CCN(C(c2ccnc3ccccc23)c2nnnn2-c2ccc3c(c2)OCCO3)CC1 (configuration not stated) returned TDP1 cell noCPT 15µM*, TDP1 cell CPT 18µM*, HT1080 IDH1KD tx inconclusive, IL1B secr inh inconclusive and HT1080-NT tox inconclusive.
Screening CC(C)CC(=O)Nc1ccccc1N1CCN(c2ccccc2)CC1 returned TDP1 cell noCPT inconclusive, TDP1 cell CPT inconclusive, HT1080 IDH1KD tx 0%, IL1B secr inh 0 and HT1080-NT tox 10%.
For Cc1cc(/C=C/c2ccnc3ccccc23)ccc1N the results were TDP1 cell noCPT 20µM* and TDP1 cell CPT 8.9µM*.
For CCCc1nc2ccc(Cl)cn2c1Cc1cccc(Cl)c1 the results were TDP1 cell noCPT 8.2µM*, TDP1 cell CPT 10µM*, HT1080 IDH1KD tx inconclusive, IL1B secr inh -3 and HT1080-NT tox inconclusive.
For O=C(Nc1cccc(C(F)(F)F)c1)c1csc([C@@H]2C[C@H](O)[C@@H](CO)O2)n1 the results were TDP1 cell noCPT -12%, TDP1 cell CPT inconclusive, HT1080 IDH1KD tx 10%, IL1B secr inh -2 and HT1080-NT tox 14%.
Screening CCN(CC(=O)NCc1cccs1)C(=O)c1ccc(-c2ccc(F)cc2)o1 returned TDP1 cell noCPT inconclusive, TDP1 cell CPT inconclusive, HT1080 IDH1KD tx inconclusive, IL1B secr inh -14 and HT1080-NT tox inconclusive.
